Test results published in PubChem BioAssay AID1159580 (chemical genetic matrix, 2015).
Hit rate of the full screen: of about 5,500 compounds, about 2,000 (36%) were called active. Inconclusive results (about 18%) are left out. Cut-off read from the data, not from the text of the source: active = normalized growth mostly below about 0.91 (no sharp cut-off); inconclusive = no clear call, values can overlap the other calls; inactive = mostly above about 0.92. This is one part of the list.

Experiment: chemical genetic growth profiling, strain panel (AID 1159580);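 note: tested at 20 µM; growth read once vehicle control cultures reached saturation at 30 °C; 1 = growth at the plate median or of vehicle wells; lower values mean less growth of the strain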
Conditions: growth OD

Measured: normalized growth

C[C@@H]1O[C@@H](O[C@H]2CC[C@]3(C=O)C4CC[C@]5(C)[C@@H](C6=CC(=O)OC6)CC[C@]5(O)C4CC[C@]3(O)C2)[C@H](O)[C@H](O)[C@H]1O (stereo not given in full)
inactive: S. cerevisiae deletion strains, locus YJR066W, strain TOR1, stronger effect = lower value 0.953 | S. cerevisiae deletion strains, locus YJR075W, strain HOC1, stronger effect = lower value 0.989 | S. cerevisiae deletion strains, locus YKL009W, strain mrt4, stronger effect = lower value 1.05 | S. cerevisiae deletion strains, locus YKL068W, stronger effect = lower value 0.991 | S. cerevisiae deletion strains, locus YKL085W, strain MDH1 (second series), stronger effect = lower value 0.999 | S. cerevisiae deletion strains, locus YKL085W, strain MDH1, stronger effect = lower value 0.999 | S. cerevisiae deletion strains, locus YKL160W, strain elf1, stronger effect = lower value 1.01 | S. cerevisiae deletion strains, locus YKL190W, strain CNB1, stronger effect = lower value 0.988 | S. cerevisiae deletion strains, locus YKR001C, strain vps1, stronger effect = lower value 0.995 | S. cerevisiae deletion strains, locus YKR026C, strain gcn3, stronger effect = lower value 0.997 | S. cerevisiae deletion strains, locus YKR091W, strain srl3, stronger effect = lower value 0.997 | S. cerevisiae deletion strains, locus YLL001W, strain dnm1, stronger effect = lower value 1.01 | S. cerevisiae deletion strains, locus YLL026W, stronger effect = lower value 0.995 | S. cerevisiae deletion strains, locus YLL041C, strain sdh2, stronger effect = lower value 1 | S. cerevisiae deletion strains, locus YLR027C, strain aat2, stronger effect = lower value 0.999 | S. cerevisiae deletion strains, locus YLR039C, strain RIC1, stronger effect = lower value 0.977 | S. cerevisiae deletion strains, locus YLR058C, strain SHM2, stronger effect = lower value 0.981 | S. cerevisiae deletion strains, locus YLR102C, strain apc9, stronger effect = lower value 0.997 | S. cerevisiae deletion strains, locus YLR113W, strain HOG1, stronger effect = lower value 0.952 | S. cerevisiae deletion strains, locus YLR221C, strain rsa3, stronger effect = lower value 1.01 | S. cerevisiae deletion strains, locus YLR258W, strain gsy2, stronger effect = lower value 0.991 | S. cerevisiae deletion strains, locus YLR262C, strain YPT6 (second series), stronger effect = lower value 1.01 | S. cerevisiae deletion strains, locus YLR262C, strain YPT6, stronger effect = lower value 0.914 | S. cerevisiae deletion strains, locus YLR268W, strain sec22, stronger effect = lower value 1.01 | S. cerevisiae deletion strains, locus YLR320W, strain mms22, stronger effect = lower value 0.989 | S. cerevisiae deletion strains, locus YLR330W, strain CHS5, stronger effect = lower value 1 | S. cerevisiae deletion strains, locus YLR342W, strain FKS1 (second series), stronger effect = lower value 1.06 | S. cerevisiae deletion strains, locus YLR342W, strain FKS1, stronger effect = lower value 0.999 | S. cerevisiae deletion strains, locus YLR357W, strain rsc2, stronger effect = lower value 0.959 | S. cerevisiae deletion strains, locus YLR370C, strain arc18, stronger effect = lower value 1.01 | S. cerevisiae deletion strains, locus YLR371W, strain rom2, stronger effect = lower value 0.978 | S. cerevisiae deletion strains, locus YLR384C, strain iki3, stronger effect = lower value 0.987 | S. cerevisiae deletion strains, locus YLR418C, strain cdc73, stronger effect = lower value 0.964 | S. cerevisiae deletion strains, locus YML016C, strain PPZ1, stronger effect = lower value 0.995 | S. cerevisiae deletion strains, locus YML032C, strain rad52, stronger effect = lower value 0.991 | S. cerevisiae deletion strains, locus YML120C, strain ndi1, stronger effect = lower value 0.994 | S. cerevisiae deletion strains, locus YML124C, strain tub3, stronger effect = lower value 0.983 | S. cerevisiae deletion strains, locus YMR058W, strain fet3, stronger effect = lower value 1 | S. cerevisiae deletion strains, locus YMR078C, strain ctf18, stronger effect = lower value 0.976 | S. cerevisiae deletion strains, locus YMR125W, strain sto1, stronger effect = lower value 0.969 | S. cerevisiae deletion strains, locus YMR129W, stronger effect = lower value 0.998 | S. cerevisiae deletion strains, locus YMR205C, strain PFK2, stronger effect = lower value 0.954 | S. cerevisiae deletion strains, locus YMR223W, strain ubp8, stronger effect = lower value 0.962 | S. cerevisiae deletion strains, locus YMR231W, strain pep5, stronger effect = lower value 0.998 | S. cerevisiae deletion strains, locus YMR307W, strain GAS1, stronger effect = lower value 0.977 | S. cerevisiae deletion strains, locus YNL067W, strain RPL9B, stronger effect = lower value 0.975 | S. cerevisiae deletion strains, locus YNL071W, strain lat1, stronger effect = lower value 1 | S. cerevisiae deletion strains, locus YNL183C, strain NPR1, stronger effect = lower value 0.965 | S. cerevisiae deletion strains, locus YNL209W, strain ssb2, stronger effect = lower value 1 | S. cerevisiae deletion strains, locus YNL233W, strain BNI4, stronger effect = lower value 0.999 | S. cerevisiae deletion strains, locus YNL248C, strain rpa49, stronger effect = lower value 1.01 | S. cerevisiae deletion strains, locus YNL250W, strain rad50, stronger effect = lower value 0.993 | S. cerevisiae deletion strains, locus YNL271C, strain bni1, stronger effect = lower value 0.985 | S. cerevisiae deletion strains, locus YNL298W, strain CLA4, stronger effect = lower value 1 | S. cerevisiae deletion strains, locus YNL307C, strain MCK1, stronger effect = lower value 0.992 | S. cerevisiae deletion strains, locus YNL322C, strain KRE1 (second series), stronger effect = lower value 1.01 | S. cerevisiae deletion strains, locus YNL322C, strain KRE1, stronger effect = lower value 0.994 | S. cerevisiae deletion strains, locus YNR049C, strain mso1, stronger effect = lower value 1.01 | S. cerevisiae deletion strains, locus YNR052C, strain pop2, stronger effect = lower value 0.998 | S. cerevisiae deletion strains, locus YOL006C, strain TOP1, stronger effect = lower value 1.12 | S. cerevisiae deletion strains, locus YOL012C, strain htz1 0.98 | S. cerevisiae deletion strains, locus YOL147C, strain pex11, stronger effect = lower value 0.998 | S. cerevisiae deletion strains, locus YOR001W, strain rrp6, stronger effect = lower value 1 | S. cerevisiae deletion strains, locus YOR061W, strain CKA2, stronger effect = lower value 0.973 | S. cerevisiae deletion strains, locus YOR069W, strain VPS5, stronger effect = lower value 1 | S. cerevisiae deletion strains, locus YOR070C, strain gyp1, stronger effect = lower value 0.999 | S. cerevisiae deletion strains, locus YOR080W, strain dia2, stronger effect = lower value 0.988 | S. cerevisiae deletion strains, locus YOR083W, strain WHI5, stronger effect = lower value 1.01 | S. cerevisiae deletion strains, locus YOR106W, strain vam3, stronger effect = lower value 0.998 | S. cerevisiae deletion strains, locus YOR136W, strain idh2, stronger effect = lower value 1 | S. cerevisiae deletion strains, locus YOR144C, strain elg1, stronger effect = lower value 0.993 | S. cerevisiae deletion strains, locus YOR184W, strain ser1, stronger effect = lower value 0.975 | S. cerevisiae deletion strains, locus YOR231W, strain MKK1, stronger effect = lower value 0.996 | S. cerevisiae deletion strains, locus YOR265W, strain rbl2, stronger effect = lower value 0.999 | S. cerevisiae deletion strains, locus YOR270C, strain vph1, stronger effect = lower value 1.02 | S. cerevisiae deletion strains, locus YOR290C, strain snf2, stronger effect = lower value 0.994 | S. cerevisiae deletion strains, locus YOR316C, strain cot1, stronger effect = lower value 0.991 | S. cerevisiae deletion strains, locus YPL051W, strain arl3, stronger effect = lower value 1.01 | S. cerevisiae deletion strains, locus YPL055C, strain LGE1, stronger effect = lower value 1 | S. cerevisiae deletion strains, locus YPL078C, strain atp4, stronger effect = lower value 1.02 | S. cerevisiae deletion strains, locus YPL106C, strain sse1, stronger effect = lower value 0.977 | S. cerevisiae deletion strains, locus YPL240C, strain hsp82, stronger effect = lower value 1.01 | S. cerevisiae deletion strains, locus YPL241C, strain CIN2, stronger effect = lower value 0.995 | S. cerevisiae deletion strains, locus YPL256C, strain CLN2, stronger effect = lower value 0.987 | S. cerevisiae deletion strains, locus YPR119W, strain clb2, stronger effect = lower value 1 | S. cerevisiae deletion strains, locus YPR141C, strain kar3, stronger effect = lower value 0.98 | S. cerevisiae deletion strains, locus YPR163C, strain tif3, stronger effect = lower value 0.983 | S. cerevisiae deletion strains, locus YPR167C, strain met16, stronger effect = lower value 1 | S. cerevisiae deletion strains, strain wtn01, stronger effect = lower value 1.03 | S. cerevisiae strains, strain wild type, stronger effect = lower value 0.989
